WT yeast gro inh: growth inhibition of WT yeast, mitochondrial fusion screen; mitochondrial fusion phenotypic screen, WT strain; inhibition, % at 10 µM; 2.1% of 190,000 active; in the data active = inhibition above about 58%; tested in S. cerevisiae
Arbovirus anti: antivirals against arbovirus infection | 0.37% of 200,000 active | inhibition, % at 10 µM | arbovirus infection cell-based antiviral screen | AID 1251; in the data active = inhibition above about 30%
ROMK mod: modulates human ROMK potassium channel activity; P48048; 2% of 130,000 active; Tet-inducible ROMK, thallium flux fluorescence; actives lie on both sides; B-score at 10 µM;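 active = signal ratio slope over the read window, or its plate-corrected B-score, at least 3 SD from the plate mean, either direction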;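 note: B-score of the F/F0 ratio slope over 7 to 12 s after thallium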
PERK inhibitor: human PERK inhibition, primary cell-based screen; Q9NZJ5; CHO PERK-DD fusion, SEAP luminescence translation reporter; inhibition, % at 5.6 µM; 0.17% of 220,000 active; AID 1416;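 active = inhibition above the mean inhibition of all tested compounds plus 3 SD, set separately per screening campaign, cut at about 2.9% in these data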;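 note: PERK kinase domain activated by AP20187 dimerizer at 100 nM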
Target sequence (Q9NZJ5 whole entry, looked up, the tested form may be a part): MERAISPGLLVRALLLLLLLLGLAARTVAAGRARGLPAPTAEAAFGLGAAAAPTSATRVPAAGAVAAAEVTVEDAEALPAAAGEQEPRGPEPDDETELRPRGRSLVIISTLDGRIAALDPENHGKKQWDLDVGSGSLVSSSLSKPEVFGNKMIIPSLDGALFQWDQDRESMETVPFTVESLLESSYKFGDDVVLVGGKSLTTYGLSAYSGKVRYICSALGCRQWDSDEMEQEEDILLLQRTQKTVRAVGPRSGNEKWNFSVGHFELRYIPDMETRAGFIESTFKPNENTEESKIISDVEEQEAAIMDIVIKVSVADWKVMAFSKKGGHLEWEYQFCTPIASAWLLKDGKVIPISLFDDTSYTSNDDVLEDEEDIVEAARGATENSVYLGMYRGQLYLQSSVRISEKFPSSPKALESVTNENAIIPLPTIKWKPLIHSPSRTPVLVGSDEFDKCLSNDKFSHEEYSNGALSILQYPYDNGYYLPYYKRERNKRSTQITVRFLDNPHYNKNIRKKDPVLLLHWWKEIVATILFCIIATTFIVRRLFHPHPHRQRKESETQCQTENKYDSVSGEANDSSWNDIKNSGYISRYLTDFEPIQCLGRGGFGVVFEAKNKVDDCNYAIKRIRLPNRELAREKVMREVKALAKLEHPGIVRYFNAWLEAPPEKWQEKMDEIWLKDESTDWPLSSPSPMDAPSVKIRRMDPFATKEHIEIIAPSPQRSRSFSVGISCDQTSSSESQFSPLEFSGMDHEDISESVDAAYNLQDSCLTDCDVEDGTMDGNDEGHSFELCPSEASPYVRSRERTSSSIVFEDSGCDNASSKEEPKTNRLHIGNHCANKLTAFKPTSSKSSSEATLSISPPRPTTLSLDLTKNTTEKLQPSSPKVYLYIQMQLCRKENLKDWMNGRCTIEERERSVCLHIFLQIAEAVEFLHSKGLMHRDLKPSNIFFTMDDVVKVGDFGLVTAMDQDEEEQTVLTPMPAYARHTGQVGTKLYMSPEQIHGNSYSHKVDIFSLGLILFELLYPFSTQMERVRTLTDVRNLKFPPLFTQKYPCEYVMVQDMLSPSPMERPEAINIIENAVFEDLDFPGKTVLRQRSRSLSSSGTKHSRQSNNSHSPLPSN
Hits are given with their value; 0 = inactive; - = no result given. Sampled rows, rich in hits. Any-hit rate of the full collection: about 3.3%.

SMILES | WT yeast gro inh | Arbovirus anti | ROMK mod | PERK inhibitor
O=C(Nc1cccc([N+](=O)[O-])c1)c1ccncc1 | 0 | 0 | - | 0
C=CCNC(=S)N/N=C/c1ccc(C(C)(C)C)cc1 | 76 | 0 | 0 | 0
O=C1Nc2ccccc2N(O)N1c1cc(-c2ccccc2Cl)no1 | 0 | 0 | 0 | 3.2
CCc1ccccc1NC(=O)/C(=C/c1ccco1)c1ccccc1 | 59 | 0 | 0 | 0
CC(c1ccccc1)N(CCC(c1ccccc1)C1CCOC(C)(C)C1)C(=O)c1ccco1 (centres undefined) | 79 | 0 | - | 0
O=C(O)/C=C/C(=O)NNc1ncnc2ccccc12 | - | - | - | 0
CCCN1C(=O)/C(=C/c2ccc(C)s2)NC1=S | 0 | 0 | 5.5 | 0
COc1cc(C(=O)NCCCNc2nc3cc(C)cc(C)c3cc2C#N)cc(OC)c1OC | 0 | 0 | - | 0
Cc1cccc2sc(NC(=O)c3ccc(NS(=O)(=O)c4cccs4)cc3)nc12 | 67.2 | 0 | 0 | 0
CC(C)(C)c1ccc(C(=O)N2CCCC2)s1 | - | - | - | 0
CC(=O)Nc1ccc(S(=O)(=O)Nc2nc(C)nc3sc4c(c23)CCC4)cc1 | - | - | - | 0
CCC(=O)NC(=S)Nc1ccc(NC(=O)COc2ccc(Cl)cc2Cl)cc1 | - | 0 | - | 0
COc1ccc(CCn2c(C)nc3ccccc3c2=O)cc1OC | 0 | 0 | 0 | 0
CCC(C)(C)c1ccc2c(c1)C(=O)c1ccccc1C2=O | 76 | 0 | 0 | 0
CCOC(=O)Cc1nnc(NC(=O)c2ccccc2OC)s1 | 0 | 0 | 0 | 0
N/N=C(/Cc1nc2ccccc2[nH]1)c1ccc([N+](=O)[O-])cc1 | 90 | 0 | 0 | 0
Cn1cccc1C(=O)NC(=O)COC(=O)c1cc(Cl)ccc1[N+](=O)[O-] | - | - | - | 0
O=C(O)CNC(=O)CC1S/C(=N/N=C2\CSC(=O)N2)NC1=O (centres undefined) | 0 | 0 | 0 | 0
CC1=CC(C)(C)N(S(=O)(=O)c2ccc(F)cc2)c2ccc(C)cc21 | 81 | 0 | 0 | 0
Cc1cc(C)c(S(=O)(=O)NCC(=O)NCc2ccco2)c(C)c1 | 0 | 0 | - | 0
CCCc1nc2ccccc2c(=O)n1N | 0 | 0 | 0 | 3.6
Cc1ccccc1CN(C)CC(=O)NC(C)CCc1ccccc1 (centres undefined) | 0 | 0 | 0 | 0
Cc1ccccc1C(=O)NNC(=O)C(=O)N1CCCCC1 | 0 | 0 | - | 0
CC(C)C(NS(=O)(=O)c1cccc2nsnc12)C(=O)Nc1nc2ccc(Cl)cc2s1 (centres undefined) | 61.6 | 0 | - | 0
COc1cc2nc(C3CCC3)nc(N3CCN(c4ccccc4OC)CC3)c2cc1OC | 82.5 | 0 | 0 | 0
SMILES | WT yeast gro inh | Arbovirus anti | ROMK mod | PERK inhibitor
Cc1ccc(-c2nnc3sc(C4COc5ccccc5O4)nn23)cc1 (centres undefined) | 75 | 0 | - | 0
Cc1c(NC(=S)N2CCN(c3ccc(F)cc3)CC2)c(=O)n(-c2ccccc2)n1C | 0 | 0 | 0 | 0
COc1ccc2cnn(CCOc3cc(C)ccc3C(C)C)c(=O)c2c1OC | 71 | 0 | 0 | 0
CCn1nc(NC(=O)C2CCCO2)c2cc3cc(C)ccc3nc21 (centres undefined) | 0 | 0 | 0 | 0
CC1=C(C#N)C(NC(=O)C2CC2)(C(F)(F)F)C(=O)N1 (centres undefined) | 0 | 0 | 0 | 0
CCOCCCNC(=S)NCCCNc1nc2c(C)cc(C)cc2cc1C#N | 0 | 0 | - | 0
COc1ccc(CC(=O)Nc2cccc(S(=O)(=O)N3CCCCCC3)c2)cc1OC | 0 | 0 | 0 | 0
Cc1scc(-c2n[nH]c(=S)n2Cc2ccccc2)c1C | 71 | 0 | - | 0
O=c1cc(N2CCCCC2)c(-c2ccccc2)n[nH]1 | 0 | 0 | 0 | 0
c1ccc(CSc2nc3ccccc3[nH]2)cc1 | - | - | 0 | 0
Cc1cc(C(F)F)n2nc(C(=O)Nc3sc4c(c3C(N)=O)CCC4)nc2n1 | 0 | 0 | - | 0
CCN=C1SC(C(=O)Nc2cccc(Br)c2)CC(=O)N1CC (centres undefined) | 0 | 0 | - | 0
c1ccc(CN2CCN(c3ncnc4c3[nH]c3ccccc34)CC2)cc1 | 0 | 0 | -3.71 | 0
COC(=O)C1=C(C)NC(C)=C(C(=O)OC)C1c1ccc(C)o1 | - | - | 0 | 0
O=C1C(NS(=O)(=O)c2cccs2)=C(N2CCN(c3cccc(Cl)c3)CC2)C(=O)c2ccccc21 | - | 0 | 0 | 0
O=C(COC(=O)c1ccc(=O)[nH]c1)Nc1cccc(S(=O)(=O)N2CCOCC2)c1 | - | - | - | 2.9
CC1CC1C(=O)Nc1nc(-c2cccs2)c(-c2cccs2)s1 (centres undefined) | 76 | 0 | 0 | 0
CCOC(=O)C1CCCN(C(=O)CN2C(=O)/C(=C/c3ccc(OC)cc3)Oc3ccccc32)C1 (centres undefined) | 59 | 0 | 0 | 0
COC(=O)c1ccccc1NC(=O)CN1CCC(C(=O)c2ccc3c(c2)OCCO3)CC1 | 0 | 0 | 0 | 0
CCc1ccccc1NC(=S)N(Cc1ccco1)C(C)c1cccs1 (centres undefined) | 76 | 0 | 0 | 0
Cc1ccc(/C=C2/NC(=O)N(Cc3ccccc3F)C2=O)s1 | 0 | 0 | 0 | 0
CN1C/C(=C/c2cccnc2)C(=O)/C(=C/c2cccnc2)C1 | 0 | 0 | -3.5 | 0
Cc1cc(NCc2ccccc2)nc(-c2ccccc2O)n1 | 62 | 0 | - | 0
CC(C)(C)c1ccc(C(=O)Nc2cccc([N+](=O)[O-])c2)cc1 | 62 | 0 | 0 | 0
Cc1cccc(-c2nnc(SCCOc3ccc4c(C)cc(=O)oc4c3)o2)c1 | 0 | 0 | 0 | 0
SMILES | WT yeast gro inh | Arbovirus anti | ROMK mod | PERK inhibitor
CC(C)OC(=O)CSc1nc2c(c(C3CC=CCC3)c1C#N)CCC2 (centres undefined) | 0 | 0 | 0 | 0
Cc1cccc(-c2ncc(CN3CCCC(CO)(Cc4ccccc4C)C3)cn2)c1 (centres undefined) | 60 | 0 | 0 | 0
O=C(Nc1ccccc1N1CCN(c2ccccc2)CC1)c1ccccc1F | 0 | 0 | 0 | 0
Cc1ccc(NC(=O)c2c(O)c3ccccc3n(C)c2=O)nc1 | 0 | 33 | - | 0
CCCCCC(=O)O[C@]1(C(C)=O)CC[C@H]2[C@@H]3CCC4=CC(=O)CC[C@]4(C)[C@H]3CC[C@@]21C | 74 | 0 | - | 0
CN(C)c1nc(-c2ccccn2)nnc1-c1ccccc1 | 61 | 0 | 0 | 0
COc1ccc(-c2nc(-c3ccccc3)[nH]c(=O)c2C#N)cc1 | 80 | 0 | 0 | 0
Cc1[nH][nH]c(=O)c1C(c1c(C)[nH][nH]c1=O)c1cn(Cc2ccc(F)cc2)c2ccccc12 | 0 | 0 | -4.8 | 0
c1csc(-c2csc3ncnc(NCCCN4CCOCC4)c23)c1 | 0 | 0 | - | 0
COC(=O)COc1ccc(C)cc1-n1nc2ccccc2n1 | 74 | 0 | - | 0
O=C(Nc1cccc(Cl)c1)N1CCN(c2ncccn2)CC1 | 0 | 0 | - | 0
O=c1c(C=Nc2cccc(C(F)(F)F)c2)c[nH]n1-c1cccc(Cl)n1 | 0 | 0 | - | 4.3
O=C(c1ccccc1)N1CCC(c2nc3c(nnn3Cc3ccco3)c(=O)[nH]2)CC1 | 0 | 0 | - | 0
O=c1c2ccccc2c(=O)n(Cc2ccccc2)n1Cc1ccccc1 | 0 | 0 | - | 0
COc1ccc(C(=O)NCc2nnc(SCC(=O)N3CCc4ccccc43)n2Cc2ccccc2)cc1 | 0 | 0 | - | 0
CCC(C(=O)NCc1ccccc1OC)c1ccccc1 (centres undefined) | 0 | 0 | 0 | 0
Cc1ccc(C(=O)N(CCCN(C)C)c2nc3ccc(Cl)cc3s2)cc1C | 89 | 0 | 0 | 0
COc1ccc(OC)c(NC(=O)C(=O)NNC(=O)COc2ccc(Br)cc2C)c1 | 0 | 0 | 1.6 | 0
O=S(=O)(c1ccc(Br)s1)N1CCN(Cc2ccc3c(c2)OCO3)CC1 | 61 | 0 | 0 | 0

Assay outcomes deposited in PubChem by several laboratories.
